About 79,000 compounds went through this panel and 15% of them were active in at least one assay; those are over-represented in the sample as a whole. A number with no mark means an inactive call. The source made the active and inactive calls. Cut-off read from the data, not from the text of the source: active = growth inhibition above about 70%; inactive = the rest. Where a SMILES comes first, the peptide text is derived from it. Bridges are numbered along the chain shown (N, C = ends). [ ]: non-standard residue; d: D form. The star is where a group is joined. ξ: configuration not given here. ξNMePhe(4-NMe2) = CNC(Cc1ccc(N(C)C)cc1)C(=O)O; Picolinoyl(3-OH) = O=C(c1ncccc1O)*; ξPip(4-oxo) = O=C1CCNC(C(=O)O)C1; Phg = N[CH](C(=O)O)c1ccccc1; Abu = CC[CH](N)C(=O)O
Columns and labels:
[1] = NCI Yeast Anticancer Drug Screen. Data for the rad50 strain (AID 155);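 note: 0% = growth of vehicle-only cultures of the same strain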; conditions: S. cerevisiae rad50 strain growth inhibition; at 50.0 µM; stronger effect = higher value
Outline: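 Compounds were tested on a yeast strain with an engineered DNA damage repair alteration; the reported value is growth inhibition normalised to vehicle treatment.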

[2] = NCI Yeast Anticancer Drug Screen. Data for the mec2-1 strain (AID 157); conditions: S. cerevisiae mec2-1 strain, at 50.0 µM, stronger effect = higher value
Outline: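 Yeast mec2-1 mutant treated with compound. Readout: growth inhibition vs vehicle controls.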

[3] = NCI Yeast Anticancer Drug Screen. Data for the sgs1 mgt1 strain (AID 161);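 note: 0% = growth of cultures given vehicle only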; conditions: S. cerevisiae sgs1 mgt1 strain, at 50.0 µM, stronger effect = higher value
Outline: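 Mutant yeast exposed to compound; growth scored against vehicle-only wells.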

[4] = NCI Yeast Anticancer Drug Screen. Data for the cln2 rad14 strain (AID 165);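 note: 0% = growth equal to vehicle treated cultures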; conditions: S. cerevisiae cln2 rad14 strain, at 50.0 µM, stronger effect = higher value
Outline: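 cln2 rad14 yeast strain; compound exposure; growth inhibition read vs vehicle controls.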

[5] = NCI Yeast Anticancer Drug Screen. Data for the bub3 strain (AID 167); conditions: S. cerevisiae bub3 mutant strain, at 50.0 µM, stronger effect = higher value
Outline: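 Growth of a checkpoint-deficient yeast mutant is measured after compound exposure. Values represent inhibition relative to vehicle.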

[6] = NCI Yeast Anticancer Drug Screen. Data for the mlh1 rad18 strain (AID 175); conditions: S. cerevisiae mlh1 rad18 strain growth inhibition; at 50.0 µM; stronger effect = higher value
Outline: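 Yeast w/ defined DNA-repair lesions; compound exposure; growth vs vehicle controls → % inhibition.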

SMILES	growth inhibition [1]	growth inhibition [2]	growth inhibition [3]	growth inhibition [4]	growth inhibition [5]	growth inhibition [6]
Nc1ncnc2c1nc(N)n2C1OC(CO)C(O)C1O (stereo not drawn)	-2.6%	-17.9%	0.4%	-23.4%	15.3%	0%
O=C(NC1CCCCC1)OCc1c(COC(=O)NC2CCCCC2)c(-c2ccc(Cl)c(Cl)c2)n2c1CCC2	16%	7.1%	27.4%	43.3%	-5.3%	6.9%
CC(C)=NNC(N)=S	2.45%	-9.4%	-23.9%	-22.8%	2.35%	-3.95%
Cc1cc2nc(CC(=O)c3cccc([N+](=O)[O-])c3)c(=O)[nH]c2cc1C	22.2%	10.9%	7.1%	20.5%	-6.15%	39.5%
CC(CC(=O)c1ccccc1)c1ccccc1 (stereo not drawn)	-7.9%	-18.4%	-10.7%	-13.7%	-19.4%	10.2%
Clc1ccc(-c2n[nH]c3c2Cc2ccccc2-3)cc1Cl	-5.1%	-10.8%	16.4%	16.4%	11.8%	7.45%
CCN(CC)c1ccc2nc3ccc(=[N+](CC)CC)cc-3oc2c1	-213%	-192%	-187%	-165%	-246%	-258%
COCCCC/C(=N\OCCN)c1ccc(C(F)(F)F)cc1	26.5%	4.6%	12.6%	-3.9%	-0.35%	25.3%
CC(=O)Nc1c(C)cc(C)cc1C	0.3%	-0.35%	-6.4%	-11.8%	9.45%	0.1%
O=S(=O)(Cc1ccccc1)c1ccccc1	4.6%	1.1%	2.1%	-0.8%	-17.5%	23.9%
CC(=O)OCCO	9.6%	3.5%	-9.65%	-6.35%	-41.8%	17.6%
CCOC(=O)c1coc(C(=O)OCC)c1C(=O)OCC	-4.95%	-18.1%	5.25%	-3.05%	4.6%	5.3%
CC1(C)OC(=O)C(c2ccsc2)C(=O)O1	-6.25%	-9.35%	-20.4%	32.8%	-7.05%	-3.7%
CCC(C#N)(CC)c1ccccc1	16%	13.4%	11.1%	12.7%	-3.2%	36.3%
Cc1ccc(O)c(C(=O)c2ccccc2)c1	4.3%	-16.7%	12.5%	-8.8%	-3.65%	14.7%
Cc1ccncc1C(N)=O	-1.4%	-2.8%	-9.55%	-0.85%	-11%	3.3%
CC1(O)CCCCC1O (stereo not drawn)	-8.1%	-37.6%	-8.3%	-20.9%	-13.8%	-15.3%
Cc1cccc(CO)c1	14.3%	-28.6%	-25.1%	-57%	-18.4%	-22.1%
CCc1nc(N)nc(N)c1-c1ccc(Cl)cc1	-9.9%	2.9%	-4.45%	-42.5%	-14%	-21.2%
O=S(=O)(O)c1ccc(Cl)c(Cl)c1	-0.35%	-15%	-3.4%	15.4%	-19.5%	-2.25%
COC(=O)c1ccccc1N(C)C	0.55%	-11.2%	-3.8%	2.4%	2.65%	0.9%
N#CC(=Nc1cccc(F)c1)C1=C(O)c2ccccc2C1=O	11.6%	-2.6%	22.4%	27.6%	20.5%	18.8%

SMILES	growth inhibition [1]	growth inhibition [2]	growth inhibition [3]	growth inhibition [4]	growth inhibition [5]	growth inhibition [6]
COc1cccc(Sc2ccc([N+](=O)[O-])c3no[n+]([O-])c23)c1	81.5% (active)	91.7% (active)	90.2% (active)	83.3% (active)	88.4% (active)	83.5% (active)
Cc1nc2ccccc2c(C(=O)O)c1O	9.45%	-10.2%	1.5%	6.65%	11.1%	19.9%
COc1nc(N)nc2c1ncn2C1OC(CO)CC1O (stereo not drawn)	13.4%	-3.2%	-3.5%	10.9%	0.55%	25.8%
S=C1NCc2cncnc2N1	-13.7%	-2.05%	-6.9%	-8.7%	3.85%	18.8%
COC(=O)C(O)c1ccccc1 (stereo not drawn)	21.4%	11.3%	5.55%	23.7%	11.1%	20%
CCCCCCCCCCC1CO1 (stereo not drawn)	4.95%	-4.15%	-7%	-23.1%	-13.9%	-8.05%
c1cc2cccc3c4cccc5cccc(c(c1)c23)c54	-18.9%	-22.6%	-17.9%	10.8%	-4.15%	-15.4%
C/C(=C\c1cc(Cl)ccc1OCC(=O)O)[N+](=O)[O-]	38.1%	56.1%	44.5%	26.9%	40.8%	56.2%
CCC1NC(=O)C(NC(=O)c2ncccc2O)C(C)OC(=O)C(c2ccccc2)NC(=O)C2CC(=O)CCN2C(=O)C(Cc2ccc(N(C)C)cc2)N(C)C(=O)C2CCCN2C1=O (stereo not drawn) (tested in a mixture with another compound) ({Picolinoyl(3-OH)}-T[Abu]P[ξNMePhe(4-NMe2)][ξPip(4-oxo)][Phg]; ester 1-C; configuration not given here)	19.4%	-5.15%	3.3%	20.7%	9.45%	-14.7%
CCOC(=O)C(=O)C=P(c1ccccc1)(c1ccccc1)c1ccccc1	-29.5%	-22.4%	-21.9%	-8.9%	-40.9%	-24.2%
CCOc1ccc(/C=C/C(=O)c2ccccc2)cc1	-9.9%	-15.9%	24.6%	-20.1%	22.4%	-19.6%
CSC[C@H](NC(=O)COc1cccc2cnccc12)C(=O)NC(Cc1ccccc1)C(O)C(=O)N1CSC[C@H]1C(=O)NC(C)(C)C (stereo partly drawn)	-34.3%	-17.2%	-28.9%	17.6%	2.3%	-51.4%
CC(C)NC(=O)OCc1c(COC(=O)NC(C)C)c(-c2ccc(Cl)c(Cl)c2)n2c1SCC2	33.9%	-7.95%	15.9%	-1.35%	2.9%	52.9%
CCC(C)(O)c1ccc(C)cc1 (stereo not drawn)	26.5%	33%	31.8%	-21.1%	19.6%	6.4%
CC1SC(N)=NC1=O (stereo not drawn)	12.8%	-6.7%	0.25%	-2.15%	-7.5%	2.55%
COc1cc(-c2ccc(NC(=O)NC3CC3)c(OC)c2)ccc1NC(=O)NC1CC1	-26.9%	-23.2%	-24.1%	3.15%	-25.2%	-25.8%
COS(=O)(=O)c1ccc(Br)cc1	-6%	-23.4%	-17.3%	-60.8%	0.6%	-26.2%
O=[N+]([O-])c1ccc(Cl)c(S(=O)(=O)O)c1	36.4%	21.3%	21.2%	-18.9%	10.8%	35.5%
C=CCc1cc(C(C)=O)cc(OC)c1O	-16.1%	-6.7%	5.7%	-16.5%	-34.4%	-19.4%
CN(C)CCC(=O)c1ccc(O)cc1	4.6%	8.65%	3.25%	-22.2%	-14.8%	-9.45%
N#CCCN(CCCN1CCOCC1)CN1C(=O)c2ccccc2C1=O	5.8%	9.15%	35.5%	5.8%	34.6%	19.4%
